± gives the standard deviation of the averaged measurements. The full ranking holds about 25,000 sequences; the median of “ln(normalized median fluorescence intensity)” is about 8.6, and the highest 2% start at about 10. Shown is part of a subset that was picked to be rich in the highest values.
What follows are sequences tested on PfAP2-EXP AP2 domain (GST-tagged) (assay: gcPBM binding intensity (ln(normalized median fluorescence intensity)); higher = stronger DNA binding).
How it was run: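 Alexa488 anti-GST antibody, scanned at 488 nm, detected GST-tagged P. falciparum DNA-binding domains that had been expressed in E. coli and incubated for 1 h on an Agilent 4 × 180k array. The array carried primer-extended double-stranded 36-bp intergenic genomic probes and negative controls. Binding intensity is the highest Masliner-normalised natural-log median intensity across replicate spots of either orientation of each probe.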

Row | Sequence | gcPBM binding intensity (ln)
1 | CATATATAGATATATACACACATACATACATACATA [CACACA_site7748] | 8.55 ± 0.38
2 | TCTTTATATATATATATATGTGTGAATGTTAAGTAT [XGTACX_negctrl_site135] | 8.74 ± 0.33
3 | TAAGTTTTGTTCTTTTGTACATATAAGTATAGATCG [XGTACX_site4735] | 8.48 ± 0.33
4 | TTTTTTAAAATAATAGGTACACATAAAAAAAAAAAA [XGTACX_site2517] | 8.72 ± 0.67
5 | ACATTCACAAAATTTTGTACACATATATATATATAT [XGTACX_site3518] | 10 ± 0.26
6 | AACAATTAGAATAACGCATGCATTTATAATATAGAA [TGCATGCA_site595] | 9.52 ± 0.071
7 | GTAAATATATAAACATGTACATATATAAATATATAA [XGTACX_site7262] | 8.51 ± 0.33
8 | ATATATATATATATATGTACACATATATTTCTTTTC [XGTACX_site3443] | 10 ± 0.47
9 | TTCTCATCCTTACATACACACACATATATATATATA [CACACA_site7914] | 10.3 ± 0.11
10 | ATTCTATATTTAAATGCATGCACTTTCTATTTTTTT [TGCATGCA_site435] | 10.6 ± 0.52
11 | TATACATATATTATATGTACATATATATATAATATA [XGTACX_site2942] | 8.29 ± 0.28
12 | AATTGCTCGATATATGCACACAGTTTTGTTATTTTT [CACACA_site8465] | 8.94 ± 0.36
13 | TATATATATAAACACACACACATATATATATATATA [CACACA_site4584] | 10.1 ± 0.35
14 | AATAAATATATATACACACCCATATATATATATATA [CACACA_site2595] | 10.1 ± 0.42
15 | AATTTCTATTTTGTGAGTACATACTCCTATTATATA [XGTACX_site3210] | 8.78 ± 0.26
16 | GTTTGGTGGTGTTTTGGTACGTACGGGGGGGTATGT [XGTACX_site1983] | 10.6 ± 0.19
17 | AAATTATAATTAGGAACACACATATATATATATATA [CACACA_site3098] | 10.1 ± 0.33
18 | TTAAAAAAATAATTAACACACACATGTATATCTATA [CACACA_site9026] | 8.21 ± 0.42
19 | TATTTATGTTCATATAAACACACGTAAAATTCAAGG [CACACA_site1538] | 8.62 ± 0.39
20 | GCATTGATCAAACATACACACATGGTTAATAAAAAT [CACACA_site2085] | 8.72 ± 0.55

Row | Sequence | gcPBM binding intensity (ln)
21 | ATTTTTTTTATTTTTTCAATATATATATATATATAT [CACACA_negctrl_site1444] | 10.2 ± 0.19
22 | AAGAACAGAACGTACACACACATATATATATATATA [CACACA_site3457] | 10.2 ± 0.23
23 | AAAAATACCTTATATATACACACTATGTTTTTCTTT [CACACA_site1192] | 8.71 ± 0.28
24 | ATCAAAAATGTTATATATATATATATATATATATAT [TGCATGCA_negctrl_site71] | 10.2 ± 0.45
25 | TACTTACACTGTTTTTGTACTTATTTCCCTTTTATT [XGTACX_site2158] | 9.12 ± 0.6
26 | TACATATTTTATAGCACACAAATAATAATATGTAGT [CACACA_site688] | 8.68 ± 0.31
27 | TCATAAAAGATTAAGTGTACATGTGCTACTCTTATA [XGTACX_site6255] | 8.34 ± 0.25
28 | AAAAGGAAAAATATCACACATATATATATATATATA [CACACA_site5586] | 10.2 ± 0.34
29 | GTATATATATATTTATGTACTTACCTACATAATTAT [XGTACX_site4435] | 8.84 ± 0.24
30 | GGTATATATTTATAATGTACATATTCATATATATAA [XGTACX_site3291] | 8.45 ± 0.39
31 | TTTTTTTTTTTTTTTTGTACATAAATTTTTATTAGA [XGTACX_site6409] | 8.17 ± 0.35
32 | AAAAAATGGCTAGTTTGTACACAAAAGTTATTGCAT [XGTACX_site5381] | 8.43 ± 0.33
33 | TAGTTACCTTAATATTGTACTTTTCTTTCATATATG [XGTACX_site1309] | 8.82 ± 0.38
34 | TGATATTATATATATACACACATGTATGTATTTATA [CACACA_site4874] | 8.32 ± 0.42
35 | TTAAAAATAATATTATGTACTAAGAATAAATATATA [XGTACX_site3100] | 8.34 ± 0.43
36 | ACTAAAAGATATATAATTTCTTTCTTATTTATTTTT [CACACA_negctrl_site842] | 8.1 ± 0.35
37 | GTACAAATGTTGTGTATATATACACACATACATATA [XGTACX_negctrl_site276] | 8.69 ± 0.33
38 | ATATTAATATACATATGTACATATATATATATATAT [XGTACX_site7425] | 10.2 ± 0.24
39 | AAGATATGAGGGAATACACACATATTTATATTTATA [CACACA_site6846] | 8.26 ± 0.38
40 | ATAATATAGAAACACACACACATATATATATACATT [CACACA_site555] | 8.71 ± 0.29

Row | Sequence | gcPBM binding intensity (ln)
41 | ATACTAAAAATGAATGTACACATATATATATATATA [TGCATGCA_negctrl_site209] | 10.2 ± 0.33
42 | ATATAAATAAAGAAATATATATATATATATATATAT [GTGCAC_negctrl_site668] | 10.2 ± 0.88
43 | TATATATATATATATACACACATATACATATTGTTT [CACACA_site3499] | 10.2 ± 0.32
44 | ATATATATATATAATAGTACATATATTTTGAAAGAT [XGTACX_site5800] | 9.75 ± 0.27
45 | GGTATACACAAGTATACACACATATAAATATAAATA [CACACA_site7511] | 8.5 ± 0.45
46 | TTTTTTTTTCTTTCTTTCTTTTGTAAAAACCTCAAA [CACACA_negctrl_site723] | 8.46 ± 0.37
47 | TTTATAAAAATGAACACACACATATAAATATAAATA [CACACA_site7607] | 8.65 ± 0.44
48 | TATATAAACACGTACACACACATATAGGTATTTATA [CACACA_site7615] | 8.71 ± 0.49
49 | TATATATATATTTATACACACACATATATTTATATA [CACACA_site8054] | 9.47 ± 0.071
50 | AATTATGGGGAAAAGACACACATATATATATATATA [CACACA_site2589] | 10.3 ± 0.31
51 | TGCATTTTCCTATTTGCATGCAATTAAAATATAGAA [TGCATGCA_site862] | 10.2 ± 0.24
52 | GTTACATACATATACACACACATATATATATATATA [CACACA_site901] | 9.99 ± 0.35
53 | ATATATATATATAATGCACACATTATGAATTATGTA [CACACA_site3384] | 9.98 ± 0.26
54 | TATATACGCAAACACACACACACATACACCCACATA [CACACA_site1724] | 8.59 ± 0.44
55 | TAATTTCTTATGTATTGTACATATAATATATGATAT [XGTACX_site4898] | 8.52 ± 0.41
56 | ATTTTGTTATTATATATATATATATATATATATATA [XGTACX_negctrl_site590] | 10.3 ± 0.57
57 | ATTTTACATATTTGCACACATATATTTATATACATA [CACACA_site854] | 8.89 ± 0.4
58 | TGAATAAATCAAAGCACACATACACCCACATATATA [CACACA_site286] | 8.78 ± 0.49
59 | AATAAATATAAATACACACCCATATATATATATATA [CACACA_site5436] | 10.2 ± 0.35
60 | TATATGCAAAATGTCACACATGTGATAAATACATAT [CACACA_site4302] | 8.72 ± 0.36

Source: the supplement of paper PMC11417369
